In PubChem BioAssay AID2148 (The Scripps Research Institute Molecular Screening Center, 2009):
In all, about 2,400 compounds went through this assay and about 1,500 (62%) were called active. No stated cut-off is given here; in the data, active means inhibition above about 22%; inactive means the rest. The set was probably picked from earlier hits. These entries were drawn from the full list.

target: Melanin-concentrating hormone receptor 1 (Homo sapiens) (UniProt Q99705); experiment: antagonism of human MCHR1 receptor – cell-based, fluorescence, counter-screen for GPR7 antagonist project (AID 2148); settings: MCHR1-expressing cells, fluorescence antagonist assay; at 4.4 µM; hits give high values;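 further: 0% = vehicle with agonist and 100% = vehicle without agonist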

Compound | inhibition
O=C(NCCCN1CCN(c2ccc(F)cc2)CC1)Nc1ccc([N+](=O)[O-])cc1 | 65.1% (active)
CCc1ccc(N(C(=O)c2csnn2)C(C(=O)NC2CCCCC2)c2ccncc2)cc1 (centres undefined) | 17.6% (inactive)
CCc1ccc(NC(=O)c2ccc(Cn3cc([N+](=O)[O-])cn3)cc2)cc1 | 35.1% (active)
COc1cc(OC)cc(C(=O)N[C@H](C(=O)OCC(=O)NC(C)c2ccccc2)C(C)C)c1 (some centres undefined) | 65% (active)
Cc1cccc(-c2nc3ccc(C(=O)NCCN4CCN(C)CC4)cc3nc2-c2cccc(C)c2)c1 | 34.7% (active)
Cc1ccc(NC(=O)CN2C(=O)NC(C)(c3ccc(Cl)cc3)C2=O)c(Br)c1 (centres undefined) | 6.97% (inactive)
Cc1ccc(O)c(NC(=S)NC(=O)COc2ccc(Br)cc2)c1 | 83.8% (active)
CC(=O)Nc1ccc(S(=O)(=O)N(C)CC(=O)NCCC2=CCCCC2)cc1 | -1.52% (inactive)
CC(C)(C)CC(C)(C)NCC(O)COCCOc1ccc(Br)cc1 (centres undefined) | 47.4% (active)
Cc1cc(OCc2ccc(C(=O)Nc3ccc(C(=O)O)cc3)o2)ccc1Cl | 22% (active)
Cn1c(=O)c([N+](=O)[O-])c(Oc2ccccc2)c2ccccc21 | 30.5% (active)
O=C(CCc1ccccc1)Nc1ccc(NC(=O)C2CC2)nc1 | 4.99% (inactive)
O=C(CSc1nnc(-c2ccco2)o1)NCC(=O)c1ccccc1 | 19.5% (inactive)
CN(c1cccc(NC(=O)Nc2ccc(Cl)cc2)c1)S(C)(=O)=O | 67.3% (active)
Cc1ccc2[nH]cc(CCNC(=O)c3ccc([N+](=O)[O-])cc3)c2c1 | 49% (active)
COc1ccc(N=C2SC(C(=O)Nc3ccc(F)cc3)CC(=O)N2C)cc1 (centres undefined) | 3.76% (inactive)
O=C(Nc1nc(-c2ccc3c(c2)OCO3)cs1)c1ccncc1 | 67.8% (active)
COc1ccccc1N1CCN(c2ncnc3sc(C)c(-c4ccccc4)c23)CC1 | 56.4% (active)
Cc1cc(OC(C)C(=O)NC2CC(C)(C)NC(C)(C)C2)c2c(C)cc(=O)oc2c1 (centres undefined) | -9.17% (inactive)
O=C(Nc1ccc2ccccc2c1)Nc1ccc2snnc2c1 | 61.5% (active)
COCCCNC(=S)N1CCN(c2nc(-c3cccc(OC)c3)cs2)CC1 | 51.1% (active)
C=CCC1(CC=C)CCCN1C(=O)c1cc(COc2ccc(-n3cncn3)cc2)on1 | 55.2% (active)
Cc1ccccc1CN1C[C@@H]2C[C@@H](c3cn(C)nc3-c3ccccc3)N3CCC[C@@]23C1=O | 21.2% (inactive)
CCOc1ncccc1C(=O)NCCc1ccc(OC)cc1 | 13.4% (inactive)
